# Assay results from PubChem BioAssay (EPA / NIEHS).
# Results filed as inconclusive are left out. Calls of active or inactive are those of the source. Rule for the calls, unless noted: active = hit-call score of the fitted dose curve at least 0.9, where 1 is the maximum; inconclusive = response in the unintended direction; inactive = score below 0.9.
# How the values were obtained:
# [1] = biological target: mouse Estrogen Receptor alpha (Era), Esr1 (gene 13982) (UniProt P19785); test: NVS_NR_mERa: NovaScreen (NVS) Nuclear Receptor Binding Assay for mouse Estrogen Receptor alpha (Era) (AID 2283378);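 note: hit means loss of bound radioligand signal relative to DMSO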
# Outline: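 Measurements come from scintillation counting after filtration, taken 18 hours after chemicals were added to a cell-free mouse Era preparation with radioligand. Screening was duplicate at 25 uM, with concurrent positive and negative controls and confirmatory concentration series for actives.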
# [2] = biological target: Estrogen receptor beta (Homo sapiens) (UniProt Q92731); test: OT_ER_ERbERb_1440: Odyssey Thera (OT) 24-hour HEK293T Protein-Complementation Assay for Estrogen Receptor-beta/-beta Homodimer (AID 2283380);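 note: fluorescence gain from ER beta LBD homodimer complementation read by laser scanning cytometry; scored as signal increase over DMSO baseline for both agonists and antagonists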
# Outline: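 Fluorescence increase, nuclear for agonists or whole-cell for antagonists, relative to DMSO vehicle, quantified by laser scanning cytometer after fixation and Draq5 staining. Readout from 24 h treatment of HEK293T cells carrying complementation-paired ER beta LBD (aa 310-547).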
# [3] = biological target: Estrogen receptor (Homo sapiens) (UniProt P03372); test: OT_ERa_GFPERaERE_0480: Odyssey Thera (OT) 8-hour HeLa Transcription Induction Assay for Estrogen Receptor (AID 2283381; active = hit-call score of the fitted dose curve at least 0.9, where 1 is the maximum; inactive = score below 0.9)
# Outline: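 GFP-ERE reporter, HeLa, 8 h exposure. Readout: fluorescence microscopy, high-content image analysis. Fit direction positive vs DMSO negative control.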
# [4] = biological target: Estrogen receptor (Homo sapiens) (UniProt P03372); test: OT_ERa_GFPERaERE_0120: Odyssey Thera (OT) 2-hour HeLa Transcription Induction Assay for Estrogen Receptor (AID 2283382)
# Outline: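 Fluorescence microscopy read-out: inducible fluorescent protein reporter in HeLa cells, imaged 2 h post-dose. Signal increase over DMSO negative control fitted as single primary endpoint via high content image analysis.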
# [5] = biological target: Agonist Androgen Response Element (ARE), AR (gene 367) (UniProt P10275); test: OT_AR_ARELUC_AG_1440: Odyssey Thera (OT) 24-hour CHO-K1 Luciferase Assay for Agonist Androgen Response Element (ARE) (AID 2283379)
# Outline: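 Readout: luciferase bioluminescence from CHO-K1 ARE-luc cells, measured 24 h post-dosing; agonism = increased mean luminescence vs DMSO controls, fitted in positive direction.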
# [6] = biological target: Bile acid receptor (Homo sapiens) (UniProt Q96RI1); test: OT_FXR_FXRSRC1_0480: Odyssey Thera (OT) 8-hour HEK293T Protein-Complementation Assay for Farnesoid X receptor/SRC-1 Co-activator (AID 2283383)
# Outline: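 Fluorescence intensity read-out, 8 h post-dose, HEK293T protein-fragment complementation; FXR bait and SRC-1 prey each linked to reporter fragments. Activity scored as signal increase over DMSO negative control.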
# Sequence of Estrogen receptor (Homo sapiens) (P03372 whole entry, looked up): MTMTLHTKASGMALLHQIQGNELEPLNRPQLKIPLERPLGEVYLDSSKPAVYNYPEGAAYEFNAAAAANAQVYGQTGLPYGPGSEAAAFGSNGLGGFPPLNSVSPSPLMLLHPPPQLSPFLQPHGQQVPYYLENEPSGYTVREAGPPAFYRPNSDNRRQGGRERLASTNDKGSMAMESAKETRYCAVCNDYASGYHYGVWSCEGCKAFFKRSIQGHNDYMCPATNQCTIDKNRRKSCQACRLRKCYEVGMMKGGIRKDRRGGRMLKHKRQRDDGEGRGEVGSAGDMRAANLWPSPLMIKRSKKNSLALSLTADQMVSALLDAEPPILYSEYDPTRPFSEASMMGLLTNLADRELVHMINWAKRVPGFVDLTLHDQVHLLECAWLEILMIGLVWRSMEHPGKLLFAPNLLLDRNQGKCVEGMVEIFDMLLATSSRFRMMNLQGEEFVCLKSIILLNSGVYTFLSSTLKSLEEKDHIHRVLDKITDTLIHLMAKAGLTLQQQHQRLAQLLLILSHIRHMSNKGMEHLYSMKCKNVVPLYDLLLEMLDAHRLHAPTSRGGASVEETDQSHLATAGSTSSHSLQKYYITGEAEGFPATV
# Sequence of Estrogen receptor beta (Homo sapiens) (Q92731 whole entry, looked up, the tested form may be a part): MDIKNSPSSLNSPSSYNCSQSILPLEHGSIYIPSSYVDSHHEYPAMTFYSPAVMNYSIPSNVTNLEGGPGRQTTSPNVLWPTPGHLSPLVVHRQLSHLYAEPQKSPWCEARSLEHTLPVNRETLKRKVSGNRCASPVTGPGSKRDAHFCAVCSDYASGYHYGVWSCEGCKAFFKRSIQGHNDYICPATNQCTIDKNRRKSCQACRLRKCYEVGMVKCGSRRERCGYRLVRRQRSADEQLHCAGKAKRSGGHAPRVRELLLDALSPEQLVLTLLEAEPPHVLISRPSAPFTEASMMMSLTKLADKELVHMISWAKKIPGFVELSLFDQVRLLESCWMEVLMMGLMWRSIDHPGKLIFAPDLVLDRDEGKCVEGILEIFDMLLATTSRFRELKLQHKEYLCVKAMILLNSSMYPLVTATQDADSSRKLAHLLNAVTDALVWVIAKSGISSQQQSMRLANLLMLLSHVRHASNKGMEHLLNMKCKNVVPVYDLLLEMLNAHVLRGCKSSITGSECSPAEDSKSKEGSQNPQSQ
# Sequence of Agonist Androgen Response Element (ARE), AR (gene 367) (P10275 whole entry, looked up): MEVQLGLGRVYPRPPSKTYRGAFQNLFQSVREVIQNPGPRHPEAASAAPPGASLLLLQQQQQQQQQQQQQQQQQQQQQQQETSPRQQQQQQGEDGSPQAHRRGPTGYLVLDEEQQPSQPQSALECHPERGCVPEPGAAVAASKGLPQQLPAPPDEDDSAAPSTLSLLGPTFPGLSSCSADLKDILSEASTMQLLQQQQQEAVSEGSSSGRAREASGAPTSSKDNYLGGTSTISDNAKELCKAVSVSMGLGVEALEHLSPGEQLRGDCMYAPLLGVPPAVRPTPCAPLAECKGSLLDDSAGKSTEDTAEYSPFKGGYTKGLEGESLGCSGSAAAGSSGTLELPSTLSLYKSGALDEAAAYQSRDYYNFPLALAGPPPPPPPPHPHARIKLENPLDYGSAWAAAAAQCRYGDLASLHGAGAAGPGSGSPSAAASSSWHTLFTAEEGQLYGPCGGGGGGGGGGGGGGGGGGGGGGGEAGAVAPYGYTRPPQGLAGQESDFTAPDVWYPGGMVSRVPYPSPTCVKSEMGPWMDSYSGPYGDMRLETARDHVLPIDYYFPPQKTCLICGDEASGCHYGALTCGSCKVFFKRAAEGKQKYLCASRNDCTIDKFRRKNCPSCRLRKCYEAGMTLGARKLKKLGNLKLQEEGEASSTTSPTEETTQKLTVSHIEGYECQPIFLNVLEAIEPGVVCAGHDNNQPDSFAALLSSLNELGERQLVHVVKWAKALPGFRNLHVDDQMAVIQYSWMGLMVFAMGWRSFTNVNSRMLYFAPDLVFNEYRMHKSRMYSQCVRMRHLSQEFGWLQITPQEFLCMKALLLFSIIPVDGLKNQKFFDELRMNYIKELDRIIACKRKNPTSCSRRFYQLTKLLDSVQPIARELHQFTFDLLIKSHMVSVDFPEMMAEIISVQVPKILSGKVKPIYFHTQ
# Sequence of Bile acid receptor (Homo sapiens) (Q96RI1 whole entry, looked up, the tested form may be a part): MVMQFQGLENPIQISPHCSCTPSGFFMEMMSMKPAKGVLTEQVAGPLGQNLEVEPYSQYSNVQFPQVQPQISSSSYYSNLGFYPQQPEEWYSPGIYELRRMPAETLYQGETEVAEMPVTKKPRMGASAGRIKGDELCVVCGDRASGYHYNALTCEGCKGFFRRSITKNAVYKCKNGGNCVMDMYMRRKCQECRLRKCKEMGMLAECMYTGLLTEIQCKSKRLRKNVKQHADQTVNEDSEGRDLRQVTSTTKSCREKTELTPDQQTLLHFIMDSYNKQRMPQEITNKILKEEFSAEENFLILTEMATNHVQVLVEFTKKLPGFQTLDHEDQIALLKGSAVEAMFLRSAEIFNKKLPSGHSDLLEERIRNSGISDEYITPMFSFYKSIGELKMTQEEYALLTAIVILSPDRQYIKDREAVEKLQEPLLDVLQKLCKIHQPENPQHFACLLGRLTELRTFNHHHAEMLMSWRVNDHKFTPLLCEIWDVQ
# Sequence of mouse Estrogen Receptor alpha (Era), Esr1 (gene 13982) (P19785 whole entry, looked up): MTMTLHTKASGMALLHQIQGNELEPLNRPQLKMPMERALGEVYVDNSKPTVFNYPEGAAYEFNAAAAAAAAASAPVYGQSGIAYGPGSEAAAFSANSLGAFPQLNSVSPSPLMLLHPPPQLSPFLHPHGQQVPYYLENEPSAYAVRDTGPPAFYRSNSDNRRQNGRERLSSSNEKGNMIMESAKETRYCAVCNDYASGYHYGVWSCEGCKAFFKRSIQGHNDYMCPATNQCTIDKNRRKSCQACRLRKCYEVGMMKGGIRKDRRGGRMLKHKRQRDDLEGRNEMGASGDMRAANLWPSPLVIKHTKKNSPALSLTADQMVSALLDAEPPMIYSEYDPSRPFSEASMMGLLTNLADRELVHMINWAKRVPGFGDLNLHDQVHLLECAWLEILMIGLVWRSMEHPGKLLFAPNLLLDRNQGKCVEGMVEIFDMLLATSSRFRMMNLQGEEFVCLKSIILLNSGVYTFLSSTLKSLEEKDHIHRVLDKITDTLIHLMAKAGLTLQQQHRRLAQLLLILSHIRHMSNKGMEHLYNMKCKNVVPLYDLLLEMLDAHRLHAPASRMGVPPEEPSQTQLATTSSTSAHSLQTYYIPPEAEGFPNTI
structure (smiles),measurement,setting,value
NCc1cccc(CN)c1,AC50,[1],6.34 µM (active)
same,outcome,[2],inactive
same,outcome,[3],inactive
same,outcome,[4],inactive
COc1cc([N+](=O)[O-])ccc1N,outcome,[5],inactive
same,AC50,[2],28.4 µM (active)
same,outcome,[3],inactive
same,outcome,[4],inactive
same,outcome,[6],inactive
O=C(O)c1cccc(C(=O)O)n1,outcome,[2],inactive
same,outcome,[3],inactive
same,outcome,[4],inactive
CCCCCCCCCCCC(=O)O,outcome,[2],inactive
CCCCCCCCCC=CCC1CC(=O)OC1=O (stereo not drawn),AC50,[5],21.2 µM (active)
same,outcome,[2],inactive
same,outcome,[3],inactive
same,outcome,[4],inactive
same,outcome,[6],inactive
